Drawing on PubChem BioAssay (EPA / NIEHS), this text covers outcome and AC50 for ten compounds.

Each structure is given as a SMILES string. Active and inactive are the calls of the source. How the source made its calls: active means hit-call score of the fitted dose curve at least 0.9, where 1 is the maximum; inactive means score below 0.9.

A short description of the assay: IUF_NPC2-5_cell_number_120hr: Cell Number Assessment at 120 hours in the Leibniz Research Institute for Environmental Medicine (IUF) Neural Progenitor Cell Migration and Differentiation Assay (NPC2-5) (AID 2284308).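 Further: count of Hoechst-stained nuclei in migration zone around plated human neural progenitor spheres.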 Here is the method:
IUF_NPC2-5 is a cell-based, multiplexed assay that uses hNPC, a human primary neural progenitor cells, with measurements taken at 72 or 120 hours after chemical dosing in a 96-well plate. Human neural progenitor cells (hNPC) are generated from human fetal brain cortex at gestational week (GW) 16-19. In the neural progenitor cell migration and differentiation assay (NPC2-5), hNPCs grown as spheres are plated on an extracellular matrix and migrate and differentiate out of the sphere core. The processes radial glia migration, neuronal and oligodendrocyte migration as well as neuronal differentiation, neuronal morphology and oligodendrocyte differentiation are studied using automated phase contrast imaging and automated fluorescence imaging in combination with high content image analysis. In parallel, the cell viability is assessed using an alamar blue viability assay and the cytotoxicity using a lactate dehydrogenase dependent membrane integrity assay.IUF_NPC2-5_cell number_120hr is one of 12 assay components measured from the IUF_NPC2-5 assay. The cell number at 120 hr is assessed as the number of all Hoechst-positive nuclei identified in the migration area (see IUF_NPC2a_ glia_migration_120hr).Data from the IUF_NPC2-5_cell_number_120hr component was analyzed at the endpoint IUF_NPC2-5_cell_number_120hr in the positive analysis fitting direction relative to DMSO as the negative control and baseline of activity. Using a type of viability reporter, gain or loss-of-signal activity can be used to understand viability effects.
Culture protocol: After the cell expansion period the cells are cultured for up to four weeks in which they are passaged every week as described in 3.6. Between one to three days after passaging spheres at a size of 0.3 mm are picked for the test method. For the assessment of neural progenitor cell migration and differentiation, the spheres are plated on poly-D-lysine/laminin coated 96-well flat bottom plates in differentiation medium (N2) to initiate migration and differentiation. Thereby one 0.3 mm big sphere is plated in the middle of a well. The differentiation medium consists of DMEM and Ham's F12 at a ratio of 3 to 1 supplemented with 1% N2 and 1% penicillin and streptomycin. Within 5 days NPCs radially migrate out of the sphere core and differentiate into radial glia cells (nestin positive), neurons (TUBB3 positive), oligodendrocytes (O4 positive) and astrocytes (GFAP positive). Cultivation during the test method is performed at 37C and 5% CO2 at a ph of 7.2-7.6.Exposure: 0.3 mm big hNPC are plated in the already prepared test conditions. Exposure starts at day 0 of differentiation and is continued over five days of differentiation until the experiment is terminated. Cells are fed with fresh medium at day 3 of differentiation. Therefore, half of the test condition solution (e.g. solvent control or compound dilution) is replaced by freshly prepared test condition solution.Test Method: Migration distance and cytotoxicity is determined after 72 hours based on brightfield images of each well. The assay is terminated by the assessment of cell viability and cytotoxicity as well as cell fixation after 120 h. Immunocytochemistry is performed for Hoechst positive nuclei, TUBB3 positive neurons and O4 positive oligodendrocytes. On the ICC images, migration after 120 hours, neuronal and oligodendrocyte number, neuronal morphology and neuron/oligodendrocyte specific migration is assessed. immunocytochemical staining (ICC) generates an image for each sphere. The plates are scanned using an automated high content imaging device and all nuclei and their positions are determined automatically based on their intensity and size. Images are imported to the Omnisphero software to run the image analysis that measures the following endpoints. The method is set up for 8 test conditions including 7 compound concentrations and one SC. The test conditions are prepared in a serial dilution from the stock solution. […]
Turning to `O=P(OCCCl)(OCCCl)OCCCl`, the result was inactive.
As for `[O-][Cl+]O`, the call was inactive.
As for `CCCCOC(=O)c1ccccc1C(=O)OCc1ccccc1`, the compound was classed as inactive.
The same measure, in the same setting: the same measure for `OCCOCCO`: “inactive”.
Consider `CCC[CH2][Sn]([Cl])([CH2]CCC)[CH2]CCC`, for which the AC50 is 0.31 µM (active).
As to `COP(=S)(OC)SCN1C(=O)c2ccccc2C1=O`, the call was inactive.
For `CC(C)(C)C(O)(CCc1ccc(Cl)cc1)Cn1cncn1` (stereo not given), the compound was called inactive.
Same read-out and setting: next, `CC(C)COC(=O)c1ccccc1C(=O)OCC(C)C`: “inactive”.
Take `CNC(=O)Oc1cccc2c1OC(C)(C)C2`: the compound was called inactive.
With `COC(=O)Nc1nc2ccccc2[nH]1`, the AC50 was 7.82 µM (active).
